Assay results published in the supplement of paper PMC11732987, “Enantioselective OTUD7B fragment discovery through chemoproteomics screening and high-throughput optimisation” (Communications Chemistry, 2025).

Experiments:
Assay in all cases: log2 ratio of Biotin-Ahx-Ub-VS probe labelling (fragment/DMSO); higher = less target engagement (more negative = stronger competition), active = hit call of the paper (q ≤ 0.05, log2 ratio ≤ -1)
Details in all cases: compound concentration: 200 uM; treatment time: 3 h
[1] = target: USP34 (UniProt Q70CQ2)
Chain of USP34 (Q70CQ2 whole entry, the tested form may be a part): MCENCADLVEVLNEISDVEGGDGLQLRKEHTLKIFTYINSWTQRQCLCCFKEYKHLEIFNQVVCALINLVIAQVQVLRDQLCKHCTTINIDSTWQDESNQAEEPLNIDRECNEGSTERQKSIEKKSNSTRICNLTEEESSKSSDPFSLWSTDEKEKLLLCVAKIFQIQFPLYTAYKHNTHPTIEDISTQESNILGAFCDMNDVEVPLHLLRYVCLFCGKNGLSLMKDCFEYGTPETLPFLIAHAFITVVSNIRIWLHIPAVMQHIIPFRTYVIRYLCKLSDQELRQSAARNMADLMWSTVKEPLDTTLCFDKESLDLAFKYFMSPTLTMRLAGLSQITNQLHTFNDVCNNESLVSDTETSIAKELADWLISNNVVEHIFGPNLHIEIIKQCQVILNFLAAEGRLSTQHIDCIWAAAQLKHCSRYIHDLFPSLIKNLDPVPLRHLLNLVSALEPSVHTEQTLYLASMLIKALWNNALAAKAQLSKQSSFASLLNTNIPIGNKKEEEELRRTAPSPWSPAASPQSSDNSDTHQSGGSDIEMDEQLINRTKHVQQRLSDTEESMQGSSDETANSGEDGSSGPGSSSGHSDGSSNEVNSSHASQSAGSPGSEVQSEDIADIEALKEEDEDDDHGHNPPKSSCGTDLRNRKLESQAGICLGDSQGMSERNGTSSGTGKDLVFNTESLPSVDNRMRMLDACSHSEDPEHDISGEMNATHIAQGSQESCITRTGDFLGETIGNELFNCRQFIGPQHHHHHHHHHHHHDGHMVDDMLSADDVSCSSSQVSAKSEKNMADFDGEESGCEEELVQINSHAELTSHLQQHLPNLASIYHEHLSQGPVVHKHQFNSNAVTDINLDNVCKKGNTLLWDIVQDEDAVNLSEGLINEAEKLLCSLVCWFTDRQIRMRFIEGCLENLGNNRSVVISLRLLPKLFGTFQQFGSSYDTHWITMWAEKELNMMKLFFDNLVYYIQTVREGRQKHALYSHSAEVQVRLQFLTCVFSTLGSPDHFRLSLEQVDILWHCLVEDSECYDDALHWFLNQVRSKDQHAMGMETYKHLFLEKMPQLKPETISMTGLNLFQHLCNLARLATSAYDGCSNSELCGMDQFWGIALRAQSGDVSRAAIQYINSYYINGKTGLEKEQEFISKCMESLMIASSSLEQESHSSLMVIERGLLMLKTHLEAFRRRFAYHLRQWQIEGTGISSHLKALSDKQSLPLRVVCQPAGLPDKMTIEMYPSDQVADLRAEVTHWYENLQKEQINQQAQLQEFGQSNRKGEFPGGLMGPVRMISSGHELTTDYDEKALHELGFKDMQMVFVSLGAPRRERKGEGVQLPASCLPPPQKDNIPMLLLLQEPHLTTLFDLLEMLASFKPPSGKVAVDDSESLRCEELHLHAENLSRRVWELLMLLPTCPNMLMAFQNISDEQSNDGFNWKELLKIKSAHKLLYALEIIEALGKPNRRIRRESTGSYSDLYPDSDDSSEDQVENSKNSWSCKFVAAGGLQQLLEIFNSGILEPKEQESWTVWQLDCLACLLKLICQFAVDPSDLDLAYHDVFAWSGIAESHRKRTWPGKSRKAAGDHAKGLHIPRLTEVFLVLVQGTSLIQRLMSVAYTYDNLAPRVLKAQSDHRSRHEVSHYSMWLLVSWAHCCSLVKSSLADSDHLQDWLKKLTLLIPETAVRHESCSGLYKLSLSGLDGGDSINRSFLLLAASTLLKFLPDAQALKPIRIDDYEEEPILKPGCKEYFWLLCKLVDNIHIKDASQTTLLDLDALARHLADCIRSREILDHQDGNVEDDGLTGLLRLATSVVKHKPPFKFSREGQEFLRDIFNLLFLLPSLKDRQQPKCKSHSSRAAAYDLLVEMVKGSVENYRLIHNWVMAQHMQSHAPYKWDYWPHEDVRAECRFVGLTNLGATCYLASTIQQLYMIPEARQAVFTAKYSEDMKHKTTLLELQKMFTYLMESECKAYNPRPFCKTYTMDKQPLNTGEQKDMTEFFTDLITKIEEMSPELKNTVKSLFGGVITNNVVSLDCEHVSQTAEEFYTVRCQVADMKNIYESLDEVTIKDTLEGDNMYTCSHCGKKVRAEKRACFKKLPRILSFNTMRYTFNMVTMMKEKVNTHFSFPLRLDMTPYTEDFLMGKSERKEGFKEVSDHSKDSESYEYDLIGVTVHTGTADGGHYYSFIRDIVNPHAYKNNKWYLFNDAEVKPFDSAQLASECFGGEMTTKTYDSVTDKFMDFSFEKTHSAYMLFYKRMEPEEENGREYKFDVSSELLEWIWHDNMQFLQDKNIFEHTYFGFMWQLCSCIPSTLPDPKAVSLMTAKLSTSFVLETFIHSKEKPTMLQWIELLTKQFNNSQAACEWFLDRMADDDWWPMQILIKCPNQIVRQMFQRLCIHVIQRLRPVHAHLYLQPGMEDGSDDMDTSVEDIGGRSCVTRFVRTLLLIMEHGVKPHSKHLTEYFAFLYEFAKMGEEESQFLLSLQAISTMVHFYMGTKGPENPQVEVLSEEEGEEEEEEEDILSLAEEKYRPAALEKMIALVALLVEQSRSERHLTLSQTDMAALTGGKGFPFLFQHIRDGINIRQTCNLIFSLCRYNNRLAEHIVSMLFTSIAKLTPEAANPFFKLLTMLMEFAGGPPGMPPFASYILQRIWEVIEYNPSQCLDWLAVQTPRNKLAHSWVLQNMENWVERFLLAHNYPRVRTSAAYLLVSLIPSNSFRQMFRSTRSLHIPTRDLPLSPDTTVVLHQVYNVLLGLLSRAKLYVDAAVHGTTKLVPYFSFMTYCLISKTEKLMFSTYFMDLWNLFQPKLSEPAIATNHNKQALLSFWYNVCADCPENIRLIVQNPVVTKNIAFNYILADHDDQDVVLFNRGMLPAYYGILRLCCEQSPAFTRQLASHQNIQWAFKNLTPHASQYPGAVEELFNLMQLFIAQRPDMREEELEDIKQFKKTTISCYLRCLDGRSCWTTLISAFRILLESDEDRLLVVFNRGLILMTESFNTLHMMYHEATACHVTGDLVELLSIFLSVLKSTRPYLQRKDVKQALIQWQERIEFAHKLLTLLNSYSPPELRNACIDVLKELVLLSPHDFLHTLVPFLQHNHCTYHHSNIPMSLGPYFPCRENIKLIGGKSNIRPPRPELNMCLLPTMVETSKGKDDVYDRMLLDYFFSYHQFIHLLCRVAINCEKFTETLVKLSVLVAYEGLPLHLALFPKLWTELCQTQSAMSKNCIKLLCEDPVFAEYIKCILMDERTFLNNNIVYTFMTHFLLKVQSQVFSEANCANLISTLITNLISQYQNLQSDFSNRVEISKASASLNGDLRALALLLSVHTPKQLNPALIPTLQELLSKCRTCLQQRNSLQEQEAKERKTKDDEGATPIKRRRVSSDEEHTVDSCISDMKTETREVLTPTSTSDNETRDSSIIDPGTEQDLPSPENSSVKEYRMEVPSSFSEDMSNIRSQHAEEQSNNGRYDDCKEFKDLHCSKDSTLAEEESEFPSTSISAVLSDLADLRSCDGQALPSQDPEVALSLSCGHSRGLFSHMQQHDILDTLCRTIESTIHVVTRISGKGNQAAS
How it was run: (§1)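 Global-median-normalised Spectronaut label-free quantities were compared by unpaired t-test, and values are average log2 ratios of fragment over vehicle. Only proteins with ≥2 unique peptides were used. HEK293T lysate (495 µg per sample) was treated in triplicate with fragment at 200 µM or vehicle for 3 h and then with Biotin-Ahx-Ub-VS at 0.5 µM final for 1 h. Labelled DUBs were then NeutrAvidin-enriched, digested with LysC and trypsin, and run by diaPASEF LC-MS/MS.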

[2] = target: T1, USP36 (UniProt Q9P275)
T1 sequence (whole entry): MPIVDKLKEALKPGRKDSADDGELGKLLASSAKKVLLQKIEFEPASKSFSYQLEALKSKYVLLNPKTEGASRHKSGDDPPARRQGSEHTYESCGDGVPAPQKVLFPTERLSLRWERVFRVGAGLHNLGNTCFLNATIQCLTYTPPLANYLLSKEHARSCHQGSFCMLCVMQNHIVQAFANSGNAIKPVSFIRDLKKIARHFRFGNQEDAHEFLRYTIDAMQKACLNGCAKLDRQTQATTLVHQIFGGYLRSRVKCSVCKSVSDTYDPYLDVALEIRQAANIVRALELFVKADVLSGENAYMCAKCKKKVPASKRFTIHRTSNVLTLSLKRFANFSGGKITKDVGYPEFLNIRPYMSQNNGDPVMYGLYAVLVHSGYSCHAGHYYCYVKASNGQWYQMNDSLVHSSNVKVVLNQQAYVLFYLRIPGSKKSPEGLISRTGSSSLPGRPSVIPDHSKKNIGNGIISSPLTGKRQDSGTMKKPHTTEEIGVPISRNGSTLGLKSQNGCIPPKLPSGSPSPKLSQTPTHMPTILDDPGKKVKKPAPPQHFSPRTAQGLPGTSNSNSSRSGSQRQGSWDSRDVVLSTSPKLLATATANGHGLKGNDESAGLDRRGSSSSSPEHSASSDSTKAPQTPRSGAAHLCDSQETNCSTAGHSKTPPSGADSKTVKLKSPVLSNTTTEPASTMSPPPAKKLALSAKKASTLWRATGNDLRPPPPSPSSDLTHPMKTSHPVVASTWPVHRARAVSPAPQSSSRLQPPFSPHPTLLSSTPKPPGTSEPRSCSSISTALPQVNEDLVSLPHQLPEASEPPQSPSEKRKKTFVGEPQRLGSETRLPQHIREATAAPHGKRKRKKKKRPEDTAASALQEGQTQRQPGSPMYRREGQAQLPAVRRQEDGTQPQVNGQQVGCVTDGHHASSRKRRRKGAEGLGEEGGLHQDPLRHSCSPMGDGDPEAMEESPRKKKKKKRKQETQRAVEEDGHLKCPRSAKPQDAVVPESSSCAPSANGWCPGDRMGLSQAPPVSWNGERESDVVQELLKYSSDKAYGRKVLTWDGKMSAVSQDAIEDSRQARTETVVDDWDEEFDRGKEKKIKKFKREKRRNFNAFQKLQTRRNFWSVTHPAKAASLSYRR
How it was run: as §1

[3] = target: T2, USP38 (UniProt Q8NB14)
T2 sequence (whole entry): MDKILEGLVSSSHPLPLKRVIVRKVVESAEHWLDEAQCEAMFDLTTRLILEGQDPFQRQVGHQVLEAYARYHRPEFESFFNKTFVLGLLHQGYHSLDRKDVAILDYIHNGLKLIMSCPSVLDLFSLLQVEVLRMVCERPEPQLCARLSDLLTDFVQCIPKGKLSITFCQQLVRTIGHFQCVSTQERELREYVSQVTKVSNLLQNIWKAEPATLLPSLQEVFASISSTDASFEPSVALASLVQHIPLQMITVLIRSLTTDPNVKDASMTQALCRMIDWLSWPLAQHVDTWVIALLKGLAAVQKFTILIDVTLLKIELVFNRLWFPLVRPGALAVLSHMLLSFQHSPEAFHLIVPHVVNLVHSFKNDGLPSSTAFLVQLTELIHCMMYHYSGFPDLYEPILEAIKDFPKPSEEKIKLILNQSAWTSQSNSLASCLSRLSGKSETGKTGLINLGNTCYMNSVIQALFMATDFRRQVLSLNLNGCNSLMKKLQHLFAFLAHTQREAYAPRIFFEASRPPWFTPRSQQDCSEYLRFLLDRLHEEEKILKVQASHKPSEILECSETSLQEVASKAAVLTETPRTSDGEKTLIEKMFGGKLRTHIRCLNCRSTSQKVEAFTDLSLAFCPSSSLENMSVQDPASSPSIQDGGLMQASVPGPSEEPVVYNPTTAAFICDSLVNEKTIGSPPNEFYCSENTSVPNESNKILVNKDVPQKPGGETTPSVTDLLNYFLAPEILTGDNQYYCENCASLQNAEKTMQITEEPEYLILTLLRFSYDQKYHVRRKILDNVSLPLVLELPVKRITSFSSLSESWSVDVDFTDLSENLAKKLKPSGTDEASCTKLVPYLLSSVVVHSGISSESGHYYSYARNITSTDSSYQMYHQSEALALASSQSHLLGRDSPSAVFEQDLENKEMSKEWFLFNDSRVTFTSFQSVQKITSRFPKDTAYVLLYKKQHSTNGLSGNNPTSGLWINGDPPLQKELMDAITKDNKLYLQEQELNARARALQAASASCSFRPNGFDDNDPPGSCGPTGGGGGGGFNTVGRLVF
How it was run: as §1

[4] = target: T3, USP39 (UniProt Q53GS9)
T3 sequence (whole entry): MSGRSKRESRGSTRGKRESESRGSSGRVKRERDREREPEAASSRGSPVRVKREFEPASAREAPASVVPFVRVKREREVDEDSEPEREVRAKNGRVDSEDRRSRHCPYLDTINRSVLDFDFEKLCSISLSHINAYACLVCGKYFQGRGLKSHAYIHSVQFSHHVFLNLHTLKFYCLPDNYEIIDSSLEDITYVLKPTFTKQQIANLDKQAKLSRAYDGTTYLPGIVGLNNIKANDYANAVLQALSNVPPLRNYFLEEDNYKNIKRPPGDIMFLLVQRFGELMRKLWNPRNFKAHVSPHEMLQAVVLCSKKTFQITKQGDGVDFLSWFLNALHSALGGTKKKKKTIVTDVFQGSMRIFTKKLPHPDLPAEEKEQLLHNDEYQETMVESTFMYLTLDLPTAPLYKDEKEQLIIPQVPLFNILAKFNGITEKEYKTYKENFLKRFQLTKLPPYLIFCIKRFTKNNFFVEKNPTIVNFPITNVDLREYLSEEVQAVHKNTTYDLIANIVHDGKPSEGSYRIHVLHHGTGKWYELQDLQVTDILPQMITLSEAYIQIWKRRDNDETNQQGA
How it was run: as §1

[5] = target: T4, USP4 (UniProt Q13107)
T4 sequence (whole entry): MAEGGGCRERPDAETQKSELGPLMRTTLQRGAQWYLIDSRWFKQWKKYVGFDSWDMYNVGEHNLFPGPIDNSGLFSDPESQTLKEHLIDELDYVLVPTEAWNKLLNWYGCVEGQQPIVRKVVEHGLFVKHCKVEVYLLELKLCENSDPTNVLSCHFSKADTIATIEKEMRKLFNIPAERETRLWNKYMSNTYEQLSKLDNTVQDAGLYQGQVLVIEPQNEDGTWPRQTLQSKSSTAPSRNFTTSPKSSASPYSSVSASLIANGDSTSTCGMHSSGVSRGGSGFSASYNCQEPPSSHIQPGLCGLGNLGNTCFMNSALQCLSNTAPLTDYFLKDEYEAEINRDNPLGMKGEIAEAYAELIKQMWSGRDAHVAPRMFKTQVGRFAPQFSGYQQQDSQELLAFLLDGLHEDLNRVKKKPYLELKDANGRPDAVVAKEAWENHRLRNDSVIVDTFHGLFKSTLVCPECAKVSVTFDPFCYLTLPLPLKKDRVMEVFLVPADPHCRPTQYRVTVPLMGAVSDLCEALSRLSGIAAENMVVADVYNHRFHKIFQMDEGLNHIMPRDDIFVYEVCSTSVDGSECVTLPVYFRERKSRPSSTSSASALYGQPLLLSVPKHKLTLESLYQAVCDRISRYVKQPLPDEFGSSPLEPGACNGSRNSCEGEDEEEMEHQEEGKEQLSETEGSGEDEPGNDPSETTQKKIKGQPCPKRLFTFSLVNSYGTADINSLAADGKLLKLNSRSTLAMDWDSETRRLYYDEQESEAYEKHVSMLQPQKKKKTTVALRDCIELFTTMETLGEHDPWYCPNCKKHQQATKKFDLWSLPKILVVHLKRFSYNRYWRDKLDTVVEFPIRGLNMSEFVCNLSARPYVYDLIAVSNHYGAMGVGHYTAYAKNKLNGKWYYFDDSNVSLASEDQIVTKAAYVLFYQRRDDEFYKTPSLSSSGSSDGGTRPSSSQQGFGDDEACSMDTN
How it was run: as §1

Measured: log2 ratio of Biotin-Ahx-Ub-VS probe labelling

O=C(CCl)NCC(=O)N1CCCC1
inactive: [1] 0.0366 | [2] -0.0373 | [3] 0.115 | [4] 0.319 | [5] -0.0182
